Measured values as given in PubChem BioAssay (EPA / NIEHS).
Calls of active or inactive are those of the source. The calls were made as follows, unless noted: active = hit-call score of the fitted dose curve at least 0.9, where 1 is the maximum; inactive = score below 0.9.

Columns and labels:
[1] = read-out: Protein phosphatase 2A (PPP2R4), PTPA (gene 5524); test: LTEA_HepaRG_PPP2R4: Life Technologies and Expression Analysis (LTEA) Assay for Protein phosphatase 2A (PPP2R4) using HepaRG (AID 2283522); details: mRNA level, 48 h; actives raise or lower the signal
In short: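 Using HepaRG cultures maintained in 0.5% DMSO, chemicals are tested 48 h at up to 100 uM in duplicate. Induction or suppression of PPP2R4 mRNA, measured by qRT-PCR, is fitted bidirectionally against the vehicle baseline.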

[2] = read-out: Phosphatase and tensin (PTEN), PTEN (gene 5728); test: LTEA_HepaRG_PTEN: Life Technologies and Expression Analysis (LTEA) Assay for Phosphatase and tensin (PTEN) using HepaRG (AID 2283523); details: mRNA level, 48 h; actives raise or lower the signal
In short: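 HepaRG, 48 h exposure, 8-pt half-log series from 100 uM top, 0.5% DMSO vehicle, duplicates. Readout: Fluidigm qRT-PCR of PTEN transcript; housekeeping normalization (ACTB, GAPDH, POLR2A). Gain or loss fitted relative to DMSO baseline.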

[3] = read-out: solute carrier (SLC22A1), SLC22A1 (gene 6580); test: LTEA_HepaRG_SLC22A1: Life Technologies and Expression Analysis (LTEA) Assay for solute carrier (SLC22A1) using HepaRG (AID 2283524); details: mRNA level, 48 h; actives raise or lower the signal;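 as to AC50: differentiated human HepaRG liver cells in serum-free induction medium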
In short: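 qRT-PCR readout (TaqMan, Fluidigm arrays) of SLC22A1 transcript, normalized to three housekeeping genes; bidirectional curve fit relative to 0.5% DMSO vehicle. Differentiated human HepaRG cells, 48 h chemical exposure, top concentration 100 uM, half-log steps, eight points.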

[4] = read-out: Pyruvate Dehydrogenase Kinase 4 (PDK4), PDK4 (gene 5166); test: LTEA_HepaRG_PDK4: Life Technologies and Expression Analysis (LTEA) Assay for Pyruvate Dehydrogenase Kinase 4 (PDK4) using HepaRG (AID 2283525); details: mRNA level, 48 h; actives raise or lower the signal
In short: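 HepaRG (human liver line), 48 h chemical exposure, 8-pt half-log CRC top 100 uM, 0.5% DMSO vehicle, duplicates. Readout: TaqMan qRT-PCR of PDK4 mRNA, housekeeping-normalized; gain/loss fit relative to DMSO baseline.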

[5] = read-out: NAD(P)H dehydrogenase [quinone] 1 (NQO1), NQO1 (gene 1728); test: LTEA_HepaRG_NQO1: Life Technologies and Expression Analysis (LTEA) Assay for NAD(P)H dehydrogenase [quinone] 1 (NQO1) using HepaRG (AID 2283526); details: mRNA level, 48 h; actives raise or lower the signal
In short: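 In this assay, gene expression is read by qRT-PCR after 48 h exposure of HepaRG cells to eight concentrations (max 100 uM, half-log) in 0.5% DMSO. Each chemical runs in duplicate, and activity is scored relative to vehicle.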

[6] = read-out: succinate dehydrogenase complex iron sulfur subunit B (SDHB), SDHB (gene 6390); test: LTEA_HepaRG_SDHB: Life Technologies and Expression Analysis (LTEA) Assay for succinate dehydrogenase complex iron sulfur subunit B (SDHB) using HepaRG (AID 2283528); details: mRNA level, 48 h; actives raise or lower the signal
In short: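 A human HepaRG culture in serum-free induction medium received test chemicals for 48 h over an eight-point range capped at 100 uM. SDHB expression change was quantified by qRT-PCR.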

[7] = read-out: Signal transducer and activator of transcription 3 (Homo sapiens) (UniProt P40763); test: LTEA_HepaRG_STAT3: Life Technologies and Expression Analysis (LTEA) Assay for Signal transducer and activator of transcription (STAT3) using HepaRG (AID 2283529); details: mRNA level, 48 h; actives raise or lower the signal
In short: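 HepaRG, 48 h exposure, 8-pt half-log series (top 100 uM), 0.5% DMSO vehicle, duplicates. Readout: STAT3 transcript by Fluidigm qRT-PCR, housekeeping-normalized; bidirectional fit vs DMSO baseline.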

[8] = read-out: solute carrier (SLCO1B1), SLCO1B1 (gene 10599); test: LTEA_HepaRG_SLCO1B1: Life Technologies and Expression Analysis (LTEA) Assay for solute carrier (SLCO1B1) using HepaRG (AID 2283530); details: mRNA level, 48 h; actives raise or lower the signal
In short: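 HepaRG, serum-free induction medium, 48 h dosing, 8-pt half-log from 100 uM, 0.5% DMSO vehicle, duplicates. Readout: SLCO1B1 mRNA, qRT-PCR, ACTB/GAPDH/POLR2A normalization; up or down fit vs DMSO.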

[9] = read-out: sulfotransferase 2A1 (SULT2A1), SULT2A1 (gene 6822); test: LTEA_HepaRG_SULT2A1: Life Technologies and Expression Analysis (LTEA) Assay for sulfotransferase 2A1 (SULT2A1) using HepaRG (AID 2283531); details: mRNA level, 48 h; actives raise or lower the signal
In short: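 Transcript levels of SULT2A1, quantified by qRT-PCR and normalized to three housekeeping genes, serve as the readout. Human HepaRG cultures receive test chemicals for 48 h at up to 100 uM in half-log steps, with 0.5% DMSO vehicle.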

[10] = read-out: Transforming Growth Factor (TGFA), TGFA (gene 7039); test: LTEA_HepaRG_TGFA: Life Technologies and Expression Analysis (LTEA) Assay for Transforming Growth Factor (TGFA) using HepaRG (AID 2283532); details: mRNA level, 48 h; actives raise or lower the signal
In short: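 qRT-PCR read-out of TGFA transcript, normalized to three housekeeping genes, fitted bidirectionally against 0.5% DMSO baseline. Human HepaRG cultures received chemicals for 48 h at eight half-log concentrations, top 100 uM.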

[11] = read-out: Transforming Growth Factor (TGFB1), TGFB1 (gene 7040); test: LTEA_HepaRG_TGFB1: Life Technologies and Expression Analysis (LTEA) Assay for Transforming Growth Factor (TGFB1) Transporter using HepaRG (AID 2283533); details: mRNA level, 48 h; actives raise or lower the signal
In short: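 HepaRG, 48 h post-plating, switched to serum-free induction medium; chemicals 100 uM top, half-log, 8 pts, 0.5% DMSO, dup; 48 h exposure; RNA → Fluidigm TaqMan qRT-PCR; norm ACTB/GAPDH/POLR2A; bidirectional fit vs DMSO.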

[12] = read-out: TIMP1, TIMP1 (gene 7076); test: LTEA_HepaRG_TIMP1: Life Technologies and Expression Analysis (LTEA) Assay for TIMP1 using HepaRG (AID 2283534); details: mRNA level, 48 h; actives raise or lower the signal
In short: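 Readout is TIMP1 mRNA level measured by qRT-PCR and normalized to three housekeeping genes. Human HepaRG cells were treated for 48 h in duplicate at eight concentrations up to 100 uM (0.5% DMSO); gain or loss fitted against DMSO.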

[13] = read-out: Tumor necrosis factor receptor 1 (TNFRSF1A), TNFRSF1A (gene 7132); test: LTEA_HepaRG_TNFRSF1A: Life Technologies and Expression Analysis (LTEA) Assay for Tumor necrosis factor receptor 1 (TNFRSF1A) using HepaRG (AID 2283535); details: mRNA level, 48 h; actives raise or lower the signal
In short: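 Read-out is TNFRSF1A transcript level by TaqMan qRT-PCR, normalized to three housekeeping genes, scored as gain or loss of signal versus 0.5% DMSO. Human HepaRG cells received test chemicals for 48 h at up to 100 uM (half-log series).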

[14] = read-out: Thyroid Hormone Responsive (THRSP), THRSP (gene 7069); test: LTEA_HepaRG_THRSP: Life Technologies and Expression Analysis (LTEA) Assay for Thyroid Hormone Responsive (THRSP) using HepaRG (AID 2283536); details: mRNA level, 48 h; actives raise or lower the signal
In short: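 qRT-PCR read-out (Fluidigm TaqMan), housekeeping-normalized (ACTB/GAPDH/POLR2A). HepaRG, 48 h chemical exposure, 8-pt half-log series from 100 uM in 0.5% DMSO, duplicates. Bidirectional curve fit vs 0.5% DMSO baseline.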

[15] = read-out: Cellular tumor antigen p53 (Homo sapiens) (UniProt P04637); test: LTEA_HepaRG_TP53: Life Technologies and Expression Analysis (LTEA) Assay for Tumor Protein P53 (TP53) using HepaRG (AID 2283537); details: mRNA level, 48 h; actives raise or lower the signal
In short: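 Gain or loss of TP53 mRNA signal is scored relative to 0.5% DMSO after 48 h chemical treatment of HepaRG liver cells, tested in duplicate at eight half-log concentrations up to 100 uM.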

[16] = read-out: UDP glucuronosyltransferase (UGT1A1), UGT1A1 (gene 54658); test: LTEA_HepaRG_UGT1A1: Life Technologies and Expression Analysis (LTEA) Assay for UDP glucuronosyltransferase (UGT1A1) using HepaRG (AID 2283538); details: mRNA level, 48 h; actives raise or lower the signal
In short: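 mRNA induction or loss of UGT1A1, by TaqMan qRT-PCR, in duplicate HepaRG wells after 48 h exposure to half-log dilutions topping at 100 uM; DMSO (0.5%) served as baseline.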

[17] = read-out: UDP glucuronosyltransferase (UGT1A6), UGT1A6 (gene 54578); test: LTEA_HepaRG_UGT1A6: Life Technologies and Expression Analysis (LTEA) Assay for UDP glucuronosyltransferase (UGT1A6) using HepaRG (AID 2283539); details: mRNA level, 48 h; actives raise or lower the signal
In short: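 HepaRG, 48 h post-plating switch to serum-free induction medium; chemical 48 h, 100 uM top, half-log x8, duplicate, 0.5% DMSO. Phenobarbital 1mM induction control. UGT1A6 mRNA by TaqMan qRT-PCR; gain/loss fit vs DMSO.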

[18] = read-out: X-box binding protein 1 (XBP1), XBP1 (gene 7494); test: LTEA_HepaRG_XBP1: Life Technologies and Expression Analysis (LTEA) Assay for X-box binding protein 1 (XBP1) using HepaRG (AID 2283540); details: mRNA level, 48 h; actives raise or lower the signal
In short: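 Transcript levels of XBP1, measured by qRT-PCR and normalised to three housekeeping genes, were fitted bidirectionally relative to 0.5% DMSO controls. Human HepaRG cells received eight-point half-log dilutions from 100 uM for 48 h.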

[19] = LTEA_HepaRG_LDH_cytotoxicity: Cytotoxicity Assessment in the Life Technologies and Expression Analysis (LTEA) Assay (AID 2283563; active = hit-call score of the fitted dose curve at least 0.9, where 1 is the maximum;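 as to AC50: LDH activity released into spent culture medium as a marker of cell death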)
In short: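 Cells were thawed and plated for 48 h. Medium was then replaced with serum-free induction medium. Chemicals (8 half-log points, maximum 100 uM, 0.5% DMSO) were added in duplicate for 48 h, after which spent medium was assayed for LDH.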

[20] = read-out: Nuclear factor erythroid 2-related factor 2 (Homo sapiens) (UniProt Q16236); test: LTEA_HepaRG_NFE2L2: Life Technologies and Expression Analysis (LTEA) Assay for Nuclear factor erythroid 2-related factor 2 (NFE2L2) Transcription Factor using HepaRG (AID 2283527); details: mRNA level, 48 h; actives raise or lower the signal
In short: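 HepaRG, 48 h dosing, 8-pt half-log series from 100 uM in 0.5% DMSO, duplicates. Read-out: NFE2L2 mRNA by qRT-PCR (ACTB/GAPDH/POLR2A normalization). Bidirectional curve fit vs DMSO baseline.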

Measured: AC50

Signal transducer and activator of transcription 3 (Homo sapiens), sequence (P40763 whole entry, looked up): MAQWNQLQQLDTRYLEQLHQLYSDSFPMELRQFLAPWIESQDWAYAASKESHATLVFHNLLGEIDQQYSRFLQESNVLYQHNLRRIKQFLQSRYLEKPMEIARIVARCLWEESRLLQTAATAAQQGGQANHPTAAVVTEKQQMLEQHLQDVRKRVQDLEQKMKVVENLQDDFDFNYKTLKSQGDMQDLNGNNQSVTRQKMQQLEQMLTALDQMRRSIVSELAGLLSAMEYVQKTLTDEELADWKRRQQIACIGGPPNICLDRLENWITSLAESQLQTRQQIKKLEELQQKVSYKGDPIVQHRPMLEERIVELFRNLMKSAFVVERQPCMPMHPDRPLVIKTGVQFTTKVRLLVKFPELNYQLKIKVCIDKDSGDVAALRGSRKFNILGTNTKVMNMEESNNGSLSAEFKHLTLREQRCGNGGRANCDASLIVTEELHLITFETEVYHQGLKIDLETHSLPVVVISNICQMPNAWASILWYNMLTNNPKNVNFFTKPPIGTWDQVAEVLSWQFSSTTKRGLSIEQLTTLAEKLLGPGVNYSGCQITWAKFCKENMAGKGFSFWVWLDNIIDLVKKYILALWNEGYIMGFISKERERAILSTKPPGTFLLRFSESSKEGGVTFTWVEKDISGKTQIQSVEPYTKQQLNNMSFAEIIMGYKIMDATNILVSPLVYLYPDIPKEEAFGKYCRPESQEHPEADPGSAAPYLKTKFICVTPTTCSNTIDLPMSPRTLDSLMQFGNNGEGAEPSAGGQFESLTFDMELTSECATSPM
Cellular tumor antigen p53 (Homo sapiens), sequence (P04637 whole entry, looked up): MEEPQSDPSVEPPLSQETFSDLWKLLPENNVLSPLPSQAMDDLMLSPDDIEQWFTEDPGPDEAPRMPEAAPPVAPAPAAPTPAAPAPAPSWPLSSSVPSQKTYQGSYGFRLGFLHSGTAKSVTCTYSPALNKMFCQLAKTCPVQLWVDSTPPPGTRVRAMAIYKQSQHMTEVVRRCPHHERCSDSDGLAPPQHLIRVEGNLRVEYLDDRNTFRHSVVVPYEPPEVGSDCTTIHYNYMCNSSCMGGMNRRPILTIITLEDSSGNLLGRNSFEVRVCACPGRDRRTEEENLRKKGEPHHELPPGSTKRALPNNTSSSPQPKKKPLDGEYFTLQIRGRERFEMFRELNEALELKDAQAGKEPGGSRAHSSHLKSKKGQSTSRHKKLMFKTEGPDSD
Nuclear factor erythroid 2-related factor 2 (Homo sapiens), sequence (Q16236 whole entry, looked up): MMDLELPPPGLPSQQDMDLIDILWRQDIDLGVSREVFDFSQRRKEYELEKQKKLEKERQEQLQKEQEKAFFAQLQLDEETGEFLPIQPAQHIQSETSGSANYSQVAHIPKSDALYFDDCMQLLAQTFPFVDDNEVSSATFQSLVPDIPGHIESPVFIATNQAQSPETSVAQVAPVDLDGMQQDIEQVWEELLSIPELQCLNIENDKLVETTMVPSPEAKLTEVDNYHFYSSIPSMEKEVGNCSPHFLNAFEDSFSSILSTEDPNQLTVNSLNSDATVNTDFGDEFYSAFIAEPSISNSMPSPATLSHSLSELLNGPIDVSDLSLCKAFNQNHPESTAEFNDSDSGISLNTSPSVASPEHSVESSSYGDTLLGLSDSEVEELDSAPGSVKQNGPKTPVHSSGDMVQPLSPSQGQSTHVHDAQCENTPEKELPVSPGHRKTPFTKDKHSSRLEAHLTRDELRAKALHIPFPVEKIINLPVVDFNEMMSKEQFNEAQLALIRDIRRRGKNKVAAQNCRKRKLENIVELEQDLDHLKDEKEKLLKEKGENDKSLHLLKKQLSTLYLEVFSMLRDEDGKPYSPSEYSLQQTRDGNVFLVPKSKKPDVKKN

CCOC(=O)O[C@H](C)OC(=O)c1ccc2c(c1)cc(C(=O)NC1CCN(C(C)C)CC1)n2Cc1cc(-c2ccc(Cl)s2)on1
active: [14] 16 µM | [19] 79.2 µM
not listed: [20]
inactive: all other assays above

CCCOC(=O)c1cc(O)c(O)c(O)c1
active: [4] 31.4 µM | [16] 1.73 µM
not listed: [14]
inactive: all other assays above

CCCCCCCCN(C)CCCCCCCC
not listed: [16]
inactive: all other assays above

Cc1cn([C@H]2C[C@H](N=[N+]=[N-])[C@@H](CO)O2)c(=O)[nH]c1=O
not listed: [11]
inactive: all other assays above

O=C1c2ccccc2C(=O)N1CCc1noc(-c2ccc(CN3CCCCCC3)s2)n1
active: [16] 17.8 µM
not listed: [11] | [12]
inactive: all other assays above

CCO[Si](CCCNC(N)=O)(OCC)OCC
not listed: [14] | [16]
inactive: all other assays above

CCCCCc1ccc(N)cc1
not listed: [16]
inactive: all other assays above

CC[C@H](NC(=O)c1cc(F)ccc1NS(=O)(=O)c1cccc2cccnc12)c1ccccc1
active: [3] 50.8 µM | [8] 77.6 µM | [9] 84.8 µM | [17] 47.8 µM
not listed: [16]
inactive: all other assays above

CC(C)(O)c1ccc(CNC(=O)c2cccnc2Oc2ccc3nonc3c2)cc1
not listed: [14] | [16]
inactive: all other assays above

CC(C)(C)c1csc(-c2cc3cc(OCc4ccccc4CC(=O)O)ccc3o2)n1
active: [1] 85.2 µM | [2] 80.1 µM | [3] 25 µM | [4] 12 µM | [5] 93.4 µM | [6] 84.8 µM | [7] 91 µM | [8] 50 µM | [9] 34 µM | [10] 85.4 µM | [11] 81.9 µM | [12] 78.4 µM | [13] 83.2 µM | [15] 82.4 µM | [17] 77.2 µM | [19] 76.6 µM
inactive: [14] | [18]

Cc1ccc(C(C)C)cc1
not listed: [11] | [14]
inactive: all other assays above

CN(C)C(=O)C1(N2CCCCC2)CCN(CC[C@@]2(c3ccc(Cl)c(Cl)c3)CN(C(=O)c3ccccc3)CCO2)CC1
inactive: [2] | [4] | [5] | [10] | [18]
active: [1] 27.2 µM | [3] 27.6 µM | [20] 47.2 µM | [6] 22.5 µM | [7] 47.2 µM | [8] 23.1 µM | [9] 23.3 µM | [11] 47.2 µM | [13] 27.5 µM | [15] 47.2 µM | [16] 27.6 µM | [17] 25.7 µM | [19] 20 µM

O=C(O)c1ccccc1C(=O)OCc1ccccc1
active: [4] 28.6 µM
not listed: [11] | [14] | [16] | [19]
inactive: all other assays above
